12-LOX inh – inhibitors of human 12S-lipoxygenase ALOX12; purified 12hLO, xylenol orange hydroperoxide absorbance; Potency, µM (series often up to 108 µM), for inactives: at the top dose activity change, negative = inhibition, usual class: inhibitors; AID 1671190; actives 1.1% (n = 580,000); P18054; note: potency is the fitted concentration of half-maximal effect
Target sequence (P18054 whole entry, looked up): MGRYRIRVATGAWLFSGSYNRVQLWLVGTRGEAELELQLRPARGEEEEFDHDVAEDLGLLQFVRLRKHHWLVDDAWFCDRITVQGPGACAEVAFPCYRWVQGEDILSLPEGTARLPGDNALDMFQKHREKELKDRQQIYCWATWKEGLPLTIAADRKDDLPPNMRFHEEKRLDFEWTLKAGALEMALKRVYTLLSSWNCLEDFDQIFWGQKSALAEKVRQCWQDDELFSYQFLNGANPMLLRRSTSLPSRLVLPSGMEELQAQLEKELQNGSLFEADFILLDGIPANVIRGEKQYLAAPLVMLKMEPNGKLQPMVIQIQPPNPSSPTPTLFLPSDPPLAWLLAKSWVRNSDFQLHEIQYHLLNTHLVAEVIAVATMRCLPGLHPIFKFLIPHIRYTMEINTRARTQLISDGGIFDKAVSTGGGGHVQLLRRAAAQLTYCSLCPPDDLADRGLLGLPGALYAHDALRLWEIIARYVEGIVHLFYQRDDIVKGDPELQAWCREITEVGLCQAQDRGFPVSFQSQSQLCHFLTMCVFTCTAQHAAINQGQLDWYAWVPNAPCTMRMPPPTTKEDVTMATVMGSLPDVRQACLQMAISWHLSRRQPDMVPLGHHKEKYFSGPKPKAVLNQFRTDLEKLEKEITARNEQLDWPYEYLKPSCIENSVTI
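Purified human 12hLO at 150 nM in 25 mM Hepes, 0.01% Triton X-100, pH 7.0, preincubated 15 min at room temperature with compound. Reaction started with 40 uM arachidonic acid, 30 min at room temperature. Hydroperoxide measured by Fe-xylenol orange, 573/405 nm absorbance ratio.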
TDP1 cell CPT – DT40-hTDP1 cell growth loss with CPT; chicken DT40 Tdp1-/-;hTDP1 cells + 20 nM CPT, ATP luminescence, 48 h; Potency, µM (highest dose often 46.2 µM), for inactives: top-dose activity change, negative = growth inhibition, usual class: inhibitors; actives 12% (n = 420,000); note: potency is the fitted concentration of half-maximal effect; nearly all actives have a fitted effect of over 55% in size
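Cell growth measured by CellTiter-Glo luminescence after a minimum 48 h, 37 C compound exposure with 20 nM CPT in Tdp1-knockout DT40 cells stably expressing hTDP1, seeded 400/well; qHTS titration format.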
TDP1 cell noCPT – qHTS for Inhibitors of human tyrosyl-DNA phosphodiesterase 1 (TDP1): qHTS in cells in absence of CPT; Potency, µM (highest dose often 46.2 µM), for the others: top-dose activity change, negative = growth inhibition, hits mostly inhibitors; AID 686978, 2013; actives 15% (n = 420,000); DT40 Tdp1-/- hTDP1 cells, no CPT, ATP luminescence, 48 h; note: potency is the fitted concentration of half-maximal effect; nearly all actives have a fitted effect of over 55% in size
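Seeded 400 DT40-hTDP1 cells/well (vehicle DMSO, no 20 nM CPT); pinned compounds; ≥48 hr at 37 °C; CellTiter-Glo luminescence as viability measure.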
IL1B secr inh – blocks inflammasome-driven IL-1 beta release; THP-1 LPS/ATP IL-1B secretion, AlphaLISA, 16 h; stronger effect = lower value; activity change, % at 57.5 µM; actives 4.7% (n = 360,000); in the data active = activity change below about -50%; inconclusive = mostly about -30% to -49%
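THP-1 cells pretreated 1 hr with compounds (up to 57.5 uM final), then stimulated with LPS (250 ng/mL final) plus ATP (1.25 mM final); secreted IL-1B measured by AlphaLISA after 16 hr, decreased signal indicating inhibition.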
HT1080 IDH1KD tx – toxicity to HT-1080 IDH1 knockdown cells (counter line). HT-1080 IDH1 knockdown viability, ATP luminescence, 48 h. Potency, µM (highest dose often 46.1 µM), inactives show at the top dose activity, negative = toxicity, usual class: cytotoxic. actives 2% (n = 360,000);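 note: potency is the fitted concentration of half-maximal effect; 0% = DMSO wells and -100% = cell-free medium wells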
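HT-1080-IDH1KD cells (IDH1 knocked down), 750/well in RPMI with 5% FBS, treated with compound 48 h at 37 degrees C. Viability by CellTiter-Glo luminescence, normalised to DMSO and no-cell wells; concentration-response curves classed.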
HT1080NT lethal – kills 2HG-producing HT-1080-NT fibrosarcoma cells. HT-1080-NT fibrosarcoma viability, CellTiter-Glo ATP luminescence, 48 h. Potency, µM (series often up to 46.1 µM), for the others: top-dose activity, negative = less viability, actives largely listed as cytotoxic. actives 1.6% (n = 360,000);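 note: NT is the 2HG producing partner of a matched IDH1 knockdown line; potency is the fitted concentration of half-maximal effect; 0% = DMSO-treated cells and -100% = media-only wells without cells; nearly all actives have a fitted effect of over 55% in size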
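Toxicity toward the 2HG-producing NT line was scored as %Activity, normalised to DMSO and no-cell wells, from CellTiter-Glo luminescence after 48 hours' treatment.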
Active calls of the source: *; ? = inconclusive; . = no result shown; [ ] = dose if it differs, or a comment. This is one part of a sample in which hits are shown more often than they occur. Unless noted, calls come from the whole dose curve; as a rule, active = well fitted curve in the direction sought with a large enough effect; inconclusive = small, poorly fitted or top-dose-only effect, or another doubt; inactive = no such curve, though single readings can be large; an effect the other way counts as inactive or inconclusive. Unless noted, % is set by controls: 0 for no effect and ±100 for the full control effect.

SMILES	12-LOX inh	TDP1 cell CPT	TDP1 cell noCPT	IL1B secr inh	HT1080 IDH1KD tx	HT1080NT lethal
CCC1(CC)Cc2ccccc2-c2nc(CN(C)C)[nH]c(=O)c21	119.5%	?	16.4µM*	-2.5	-14.9%	?
CCOc1ccccc1/C=N/NC(=O)c1cccc(S(=O)(=O)N(CC)CC)c1	8.5%	16.5%	-19.0%	-1.0	13.0%	5.9%
Cc1[nH]c2ccccc2c1C(c1ccccn1)N1CCC(C(N)=O)CC1 (stereo unspecified)	?	20.6µM*	18.4µM*	-16.7	-16.6%	-3.7%
CC(C)[C@@H](C(=O)N1CCN(Cc2ccc3c(c2)OCO3)CC1)n1nnc2ccccc2c1=O	7.1%	20.6µM*	13µM*	0.0	-7.9%	1.2%
COc1ccc(C(=O)Nc2ccc(-c3nc4ccccc4o3)cc2)cc1	-30.3%	.	.	.	.	.
O=c1c(S(=O)(=O)c2ccc(Cl)cc2)cn(Cc2ccccc2F)c2ccc(F)cc12	-8.4%	?	23.1µM*	-11.7	-3.7%	-19.0%
Cc1cccc(C)c1NC(=O)C(c1cccs1)N(Cc1ccco1)C(=O)Cn1nnc2ccccc21 (stereo unspecified)	10.5%	?	10.3µM*	-3.2	2.7%	8.4%
CN1CCN(C[C@@H]2CN(C(=O)CCCc3cccs3)C[C@@H]2CO)CC1	8.5%	.	.	.	.	.
CCOc1ccc(Cl)cc1-c1cc(C(=O)Nc2ccc(C(C)C)cc2)[nH]n1	0.7%	?	16.4µM*	-8.9	-25.2%	-23.8%
COc1nc(-c2ccccc2)ncc1S(=O)(=O)c1ccccc1	1.4%	?	?	7.5	-14.6%	-4.5%
CCN(CC(=O)NCc1cccs1)C(=O)c1ccc(S(=O)(=O)N(C)c2ccccc2)cc1	11.1%	?	?	-4.2	6.9%	-2.2%
O=C(COc1ccc2c(=O)c(Oc3ccc(F)cc3)coc2c1)NCc1ccc(F)cc1	-27.3%	.	.	.	.	.
CC(C)=CC1C=C(C)C(C)C(c2ccccc2)C1C(=O)c1ccccc1 (stereo unspecified)	-37.9%	.	.	.	.	.
Cc1ccc(NC(=O)CN(C)S(=O)(=O)c2ccc3[nH]c4c(c3c2)CCCC4)c(Cl)c1	?	?	18.4µM*	.	.	.
CCOC(=O)[C@H]1[C@H]2COc3ccc(Cl)cc3[C@@H]2N2C(=O)CN(Cc3ccccc3)C(=O)[C@@]12C	-4.6%	?	20.6µM*	-7.9	0.4%	0.0%
CCOC(=O)N1CCc2c(sc(NC(=O)Cc3ccccc3)c2C(=O)c2ccc(OC)cc2)C1	?	?	25.9µM*	-6.6	-19.9%	-24.0%
Cc1ccc(Nc2nnc(Cc3ccc(Cl)cc3)c(=O)[nH]2)cc1	-59.0%	.	.	.	.	.
OCCC1CN(Cc2ccccc2O)CCN1CCCc1ccccc1 (stereo unspecified)	0.0%	-0.2%	-31.3%	17.4	-1.4%	2.4%
Cc1ccc(NC(=O)c2cccc(Cl)c2)nc1	-13.7%	-25.4%	-26.3%	-7.2	-2.4%	-1.8%
CC(=O)N1CCCC2(C1)C(=NC1CCCCC1)NC(=O)N2c1cccnc1 (stereo unspecified)	99.5%	.	.	.	.	.
CCCN(Cc1cc2cccc(C)c2[nH]c1=O)C(C)=O	38.9%	.	.	.	.	.
COCOCCn1cc(CN2CCS(=O)(=O)N(Cc3ccc(-c4cccc(N(C)C)c4)cc3)C(C(C)C)C2=O)nn1 (stereo unspecified)	?	14.6µM*	20.6µM*	-10.2	-21.1%	-24.9%
COc1cc(C#N)ccc1OC(C)C(=O)Nc1cccc(C)c1 (stereo unspecified)	26.2%	.	.	.	.	.
O=C([C@@H]1C[C@H](Oc2cccnc2)CN1C(=O)C1CC=CC1)N1CCOCC1	38.9%	.	.	.	.	.
CN1CCN(c2ccc(Cl)cc2NC(=O)c2ccc(S(=O)(=O)N3CCCCCC3)cc2)CC1	0.0%	?	16.4µM*	0.0	-9.8%	-1.3%
SMILES	12-LOX inh	TDP1 cell CPT	TDP1 cell noCPT	IL1B secr inh	HT1080 IDH1KD tx	HT1080NT lethal
COC(=O)[C@]12CCCCC=C1N(CCC1=CCCCC1)C(=O)[C@H](CC(=O)NCc1cccs1)C2	2.1%	?	16.4µM*	-11.2	-28.5%	?
COc1cc(C(=O)Nc2ccccc2NC(=O)c2cc(OC)c(OC)c(OC)c2)cc(OC)c1OC	-1.2%	2.6%	-9.3%	20.3	-1.6%	11.7%
Cc1ccc(-n2c(COc3ccccc3)nnc2SCC(=O)O)cc1	?	-4.1%	-3.9%	-3.9	-1.4%	10.5%
COc1cc(C)ccc1OCc1cc(C(=O)N2C[C@H]3CC[C@H]2C3)no1	-18.6%	-3.4%	10.4%	4.6	8.6%	-1.6%
C=CS(=O)(=O)O	.	15.7%	13.0%	.	.	.
CCCOc1ccc(NC(=O)c2ccc(C)cc2)c2cccnc12	-15.6%	.	.	.	.	.
Cc1ccsc1C(=O)NCCC1CCN(C(=O)Nc2cc(F)cc(F)c2)CC1	30.3%	.	.	.	.	.
Cc1nc2cc(-c3ccccc3)nn2c(C)c1CCC(=O)N1CCN(c2ccc(F)cc2)CC1	-19.2%	23.1µM*	10.3µM*	.	.	.
CN1C(=O)C2(Oc3ccccc3C3CC(c4ccccc4)=NN32)c2ccccc21 (stereo unspecified)	.	23.1µM*	?	-14.0	-16.9%	-27.7%
Cc1ccc(-n2nc3c(=O)n(CCCC(=O)NCc4cccc(Cl)c4)nc(C)c3c2C)cc1	5.9%	23.1µM*	?	-22.7	?	-11.6%
COc1cc(C2SCCS2)ccc1OC(=O)c1cc(OC)c(OC)c(OC)c1	2.4%	.	.	.	.	.

Assay outcomes deposited in PubChem by National Center for Advancing Translational Sciences (NCATS).
